EBV LMP1 NFkB = inhibitors of Epstein-Barr LMP1-induced NF-kappaB reporter | 350,000 compounds, 0.69% hits | inhibition, % at 12.5 µM | LMP1-induced NF-kappaB luciferase reporter cells, luminescence; in the data active = inhibition above about 41%; inconclusive = no clear call, values can overlap the other calls
HSF1 activator = increases HSF-1 driven luciferase reporter signal; 300,000 compounds, 1.7% hits; NIH3T3-HGL HSF-1 luciferase reporter, MG132, 8 h; 100% = twice DMSO control signal; AID 504408; activation, % at 9 µM;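 active = mean replicate activation of at least 50% with a set share of replicates each reaching 50%; inconclusive = only one of those two conditions met; inactive = mean below 50% and too few replicates reaching it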
TROY NFkB inh = blocks TROY-dependent signaling in reporter cells; inhibition, % at 10 µM; Q293 LMP1-TROYcd NF-kB luciferase reporter, 4 h; 360,000 compounds, 0.98% hits;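 active = compounds whose plate-normalised and pattern-corrected inhibition of the luciferase reporter signal at the single screening dose is 50% or more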
TWEAK-Fn14 inh = TWEAK-Fn14 signaling inhibition | inhibition, % at 10 µM | 360,000 compounds, 2% hits | TWEAK-stimulated Fn14 reporter cells, luciferase luminescence, 8 h; in the data active = inhibition above about 50%
HSF1 inhib = HSF1 inhibition; activity change, negative = inhibition, % at 7.5 µM (by protocol); NIH3T3-HGL HSE-luciferase, MG132-induced, luminescence 8 h; hits give low values; 300,000 compounds, 0.77% hits;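 active = more than half of replicate wells show activity change below -50%, luminescence cut by over half; inconclusive = some wells, but at most half, below -50%; inactive = no replicate well below -50%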;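 note: luciferase reports HSF-1 transcriptional activity via heat shock element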
LGR2 inh = Drosophila LGR2 receptor signaling inhibition; 380,000 compounds, 0.35% hits; inhibition, % at 9.99 µM; AID 720647; HEK293 LGR2, CRE-luciferase, bursicon-stimulated, 4 h;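 active = drop in luminescence signal, shown as inhibition above about 50% in the replicate tests, limit read from the data, passing the limit was not always enough; inconclusive = probably only some replicates passing the limit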;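 note: agonist challenge used bursicon conditioned medium at about half maximal strength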
A number is an active result; – = inactive; ? = inconclusive; · = no result shown. This is a sample that favours compounds with a hit; in the whole collection about 3.6% have one here.

SMILES	EBV LMP1 NFkB	HSF1 activator	TROY NFkB inh	TWEAK-Fn14 inh	HSF1 inhib	LGR2 inh
COc1ccc(CN2C(=O)C(C)=C(C)C2OC)cc1 (stereo unspecified)	–	–	–	90	–	–
COc1cccc(C(=O)Nc2ccc3c(c2)C(=O)N(C)[C@H]2CC[C@H](CC(=O)NCCCN4CCOCC4)O[C@H]2CO3)c1	·	·	·	·	·	–
CCN(CC)CC(C)CNC(=O)CC(C(=O)N1CCc2ccccc21)n1ccnc1 (stereo unspecified)	–	–	–	56	–	–
CCOc1ccc(-c2cc(CCCC(=O)NCc3cccnc3)no2)cc1	–	–	–	–	–	–
Cc1onc(-c2ccccc2)c1C(=O)c1ccccc1	–	–	–	–	–	–
COc1cccc(OC)c1OC(=O)C1CC(=O)N(c2ccc3c(c2)OCCO3)C1 (stereo unspecified)	–	·	–	68	·	–
CC1CCN(CCc2nc3cc(NC(=O)COc4ccc(Cl)cc4)ccc3n2C)CC1	–	72	–	–	–	–
NNC(=O)COc1ccc(-c2nccc(-c3ccc(F)cc3)n2)cc1	–	–	–	55	–	–
O=C(Cc1coc2cc3c(cc12)CCC3)OCC(=O)N1CCCC1=O	–	–	59.1	82.9	–	–
O=C1c2ccccc2C(=O)C12OC2c1ccc(Cl)cc1Cl (stereo unspecified)	–	·	–	72	·	–
O=C(CSc1ccc(F)cc1)Nc1ccc(C2SCCS2)cc1	–	59.8	–	–	–	·
CN1C(=O)c2cc(NC(=O)c3cccc(F)c3)ccc2OC[C@@H]2O[C@H](CC(=O)N3CCc4ccccc4C3)CC[C@H]21	·	·	·	·	·	–
NNC(=O)c1cc(-c2cccs2)nc2ccccc12	–	–	–	–	–	–
CSc1ccc(CCNC(=O)c2nn(C)c3c2CS(=O)(=O)c2ccccc2-3)cc1	–	51.1	–	–	–	–
Cc1noc(C)c1S(=O)(=O)Nc1ccc2c(c1)C(=O)N([C@@H](C)CO)C[C@H](C)[C@H](CN(C)Cc1ccc3c(c1)OCO3)O2	·	·	·	·	·	–
CS(=O)(=O)N1[C@@H]2c3ccc(-c4cccc(F)c4)c(=O)n3C[C@H]1[C@H](CO)[C@H]2C(=O)N1CCOCC1	·	·	·	·	·	–
CCOc1ccc(OCCC(=O)OCC(=O)N2CCN(S(=O)(=O)c3ccc(Cl)cc3)CC2)cc1	–	87	–	–	–	–
O=S(=O)(c1ccccc1)N1CCN(Cc2cccc(Cl)c2)CC1	–	·	–	79	·	·
O=C(C[C@H]1C[C@H]2c3cc(NC(=O)C4CCC4)ccc3O[C@H]2[C@@H](CO)O1)NCC1CC1	·	·	·	·	·	–
Nc1nccnc1C(=O)OCC(=O)C12CC3CC(CC(C3)C1)C2	–	–	–	–	–	–
COc1ccc(-n2nc([N+](=O)[O-])c(=NCCCN3CCCC3=O)n2O)cc1	–	–	–	–	–	–
Cc1ccc(S(=O)(=O)N2CCN(C(=O)COC(=O)COc3ccc(Cl)cc3)CC2)c(C)c1	58	·	–	–	·	·
O=C(O)c1cnc(-c2ccccc2)nc1Sc1ccc(Cl)cc1Cl	–	–	61	–	–	·
N=c1c2c(ncn1Cc1ccco1)Oc1c(ccc3ccccc13)C2c1ccccc1 (stereo unspecified)	–	–	–	56	–	–
CCCNC(=O)N1CC2(CN(C(=O)C3CCOCC3)C2)c2c([nH]c3cc(OC)ccc23)[C@@H]1CO	·	·	·	·	·	–
SMILES	EBV LMP1 NFkB	HSF1 activator	TROY NFkB inh	TWEAK-Fn14 inh	HSF1 inhib	LGR2 inh
C[C@@H]1CCCCO[C@H](CN(C)C(=O)CCCN(C)C)[C@H](C)CN([C@@H](C)CO)C(=O)c2cc(NC(=O)Nc3ccc4c(c3)OCO4)ccc2O1	·	·	·	·	·	–
COc1ccccc1S(=O)(=O)N[C@@H]1CC[C@H](CCNC(=O)C2CCOCC2)O[C@@H]1CO	·	·	·	·	·	–
Nc1ccc2oc(C3CCCCC3)nc2c1	–	–	–	–	-91	–
COc1ccc2c3c(n(C)c2c1)[C@H](CO)NCC31CCN(Cc2ccc(-c3ccccn3)cc2)CC1	·	·	·	·	·	–
Cc1ccc(Nc2c(-c3ccco3)nc3ccccn23)cc1	–	–	–	–	–	·
CCC(=O)Nc1ccc2c(c1)C(=O)N(C)C[C@@H](OC)[C@H](C)CN(C(=O)C1CC1)[C@H](C)CO2	·	·	·	·	·	–
C[C@@H](O)C#Cc1ccc2c(c1)O[C@@H](CN(C)CC1CC1)[C@@H](C)CN([C@@H](C)CO)S2(=O)=O	·	·	·	·	·	–
COc1cc(C2C(C#N)=C(N)OC3=C2C(=O)CCC3)c([N+](=O)[O-])cc1OC (stereo unspecified)	–	–	–	–	-77	·
CO[C@H]1CN(C)C(=O)c2ccc(NC(=O)Nc3ccccc3F)cc2OC[C@H](C)NC[C@@H]1C	·	·	·	·	·	–
CC(=O)Oc1ccc(C(=O)Nc2ccc3c(c2)OCCO3)cc1	–	–	–	–	–	–
CC(NC(=O)c1ccccc1)c1nnc(SCc2nc3ccccc3c(=O)[nH]2)n1C (stereo unspecified)	–	–	–	–	–	–
CC(C)NC(=O)N(O)C1N(Cc2ccc3c(c2)OCO3)C(=S)SC1(C)C (stereo unspecified)	–	–	–	58.1	-57.7	–
CCOC(=O)Cc1csc(NC(=O)Nc2cccs2)n1	–	–	–	–	-57.5	–
CCOc1ccc(NC(=O)NCCCN2CCCC2)cc1	–	–	–	90.3	–	–
CC(C)C[C@@H](CC#N)N1CCN(Cc2ccccc2)CCC1=O	–	–	–	–	-61	–
C[C@@H]1CN([C@@H](C)CO)C(=O)c2cc(-c3ccc(C#N)cc3)cnc2O[C@H]1CN(C)CC1CCCCC1	·	·	·	·	·	–
COC(=O)c1ccc(C(NC(=O)c2cccnc2)NC(=O)c2cccnc2)cc1	–	–	–	59	–	–
CCC(C)[C@H](NC(=O)[C@@H]1Cc2ccccc2CN1)C(=O)Nc1ccc2c(c1)OCO2 (stereo partly specified)	–	77	–	–	–	–
O=C(Nc1cc2ccccc2oc1=O)c1ccccc1	55	–	66	90	–	89
C[C@@H]1CN([C@H](C)CO)C(=O)c2cc(NS(C)(=O)=O)ccc2O[C@@H](C)CCCCO[C@@H]1CN(C)C	·	·	·	·	·	–
COc1cc(NC(=O)c2ccccc2)c(OC)cc1NC(=O)CSc1[nH]c(=O)cc(C)c1C#N	–	–	–	–	–	–
Cc1ccccc1CN1CCN(c2nc3ccccc3s2)CC1	–	81	–	–	–	–
CS(=O)(=O)c1nc(-c2ccccc2)cc(-c2ccccc2)c1C#N	–	167	–	–	–	·
Cc1ccc(S(=O)(=O)N2CCCC(C(=O)NCCc3ccc4c(c3)OCO4)C2)cc1 (stereo unspecified)	–	–	–	–	-68	·
CCC(C)NC(=O)c1cc2c(=O)n3ccccc3nc2s1 (stereo unspecified)	–	–	–	–	–	–
Oc1ccc(O)c(Cc2nc3ccccc3s2)c1	–	69.2	63.2	–	–	–
C/C(=N\NC(=O)C(c1ccccc1)c1ccccc1)c1ccccn1	–	–	–	56.7	–	–
